A short description of test [1]: small molecules captured by biotinylated probe aFSTL3 – biochemical, small-molecule microarray, fluorescence 635/667, stem cell growth factor project, primary screen (AID 1064).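 Also: measures binding of the biotinylated anti-FSTL3 antibody to printed compounds.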 To be noted: higher = more signal.
A short description of test [2]: binders from COS7 lysate, DM2A8 probe, primary screen, torsin A project, cell lysate, small-molecule microarray, fluorescence 635/667 (AID 1065). To be noted: higher = more signal, COS7 lysate expressing mutant human TOR1A.
Test [3] in a line: small molecules captured by biotinylated probe aFGF2 – biochemical, small-molecule microarray, fluorescence 635/667, stem cell growth factor project, primary screen (AID 1067).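 Also: measures binding of biotinylated aFGF2 protein to printed compounds on slides; z-score merges feature fluorescence and signal-to-noise across triplicate slides.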 The settings on record: higher = more signal.
Test [4] can be described thus: small molecules captured by biotinylated probe aFGF10 – biochemical, small-molecule microarray, fluorescence 635/667, stem cell growth factor project, primary screen (AID 1071).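 Also: score merges 667 nm spot intensity and signal to noise from triplicate slides.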 To be noted: higher = more signal.
The target of test [5] is Neurogenic locus notch homolog protein 2 (Homo sapiens) (UniProt Q04721). Put plainly: small molecules binding Notch2 protein – biochemical, small-molecule microarray, 635 nm fluorescence, stem cell growth factors, primary screen (AID 1073). To be noted: higher = more signal.
The target of test [6] is Pro-neuregulin-1, membrane-bound isoform (Homo sapiens) (UniProt Q02297). The test is described as follows: small molecules binding neuregulin-1 protein – biochemical, small-molecule microarray, fluorescence 635/667, psychiatric disease protein project, primary screen (AID 1075).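 Also: score combines 667 nm spot fluorescence with signal to noise.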 To be noted: NRG1 binding, 635 nm fluorescence, higher = more signal.
Test [7] has as its system Neuregulin-1 EGF-like domain. Put plainly: small molecules binding NRG1 EGF domain – biochemical, small-molecule microarray, 635 nm fluorescence, primary screen (AID 1081).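 Also: binding of the protein to compounds printed on small-molecule microarray slides.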 To be noted: higher = more signal.
The nature of test [8]: FRG1 expression reporter modulators in myotubes – cell-based, C2C12 myotubes, firefly/Renilla luciferase, luminescence, FRG1 inhibition for FSHD, primary screen (AID 1084). To be noted: FRG1 promoter luciferase, higher = more signal, called active from +8 up or from −8 down.
Test [9] can be described thus: small molecules captured by biotinylated probe aFST – biochemical, small-molecule microarray, fluorescence 635/667, stem cell growth factor project, primary screen (AID 1086).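 Also: score merges 667 nm fluorescence with signal-to-noise of each printed compound spot.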 The settings on record: higher = more signal.
Test [10] is described as follows: binders of probe aHhip on microarray, primary screen, stem cell growth factor project, biochemical, small-molecule microarray, fluorescence 635/667 (AID 1087).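 Also: score merges spot fluorescence at 667nm with spot signal to noise ratio.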 To be noted: higher = more signal.
Test [11] concerns PRMT1 (protein arginine N-methyltransferase 1). The test is described as follows: small molecules binding arginine methyltransferase PRMT1 – biochemical, small-molecule microarray, 635 nm fluorescence, primary screen (AID 1088).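 Also: binding of Prmt1 protein to compounds spotted on small-molecule microarray slides.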 To be noted: higher = more signal.
Test [12] is described as follows: growth effects on S. cerevisiae YJM789 – YJM789 clinical isolate, OD600, 24 h, basal, primary screen (AID 1089).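 Also: growth of clinical yeast isolate S. cerevisiae YJM 789 seeded 1000 cells per well; test concentration not given here.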 To be noted: higher = more signal, called active from +8 up or from −8 down.
Test [13] is described as follows: S. pombe growth modifiers, basal conditions – strain 972, OD600, 24 h, no modulator, primary screen (AID 1090).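 Also: basal condition with compound alone and no growth modifier present; test concentration not given here.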 To be noted: S. pombe 972 growth, higher = more signal, called active from +8 up or from −8 down.
Test [14] can be described thus: budding yeast growth modifiers under rapamycin – strain BY4716, OD600, 96 h, primary screen (AID 1091). Also: test concentration not given here. To be noted: S. cerevisiae BY4716 + rapamycin, higher = more signal, called active from +8 up or from −8 down.
For test [15], the target named is Torsin-1A-interacting protein 2 (Homo sapiens) (UniProt Q8NFQ8). The test is described as follows: small molecules binding lysate-expressed LULL1 – cell lysate, human LULL1 lysate, 635/667 nm fluorescence, primary screen (AID 1092).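 Also: probe is lysate of COS7 cells overexpressing human LULL1; score merges per-feature 667 nm fluorescence with signal-to-noise.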 The settings on record: small-molecule microarray, hLULL1 lysate binding, 635 nm fluorescence; higher = more signal.
Test [16] can be described thus: optical density change of DRC41 E. coli – strain DRC41, OD650, 24 h, E. coli filamentation project, primary screen (AID 1093).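 Also: MC1000 strain lacking acrAB efflux and sulA so SOS filamentation is blocked; test concentration not given here.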 The settings on record: E. coli DRC41 growth, higher = more signal, called active from +8 up or from −8 down.
The nature of test [17]: probe aLefty2 binding to arrayed compounds – biochemical, biotinylated probe, 635/667 nm fluorescence, primary screen (AID 1094).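 Also: score merges spot fluorescence near 667 nm with spot signal-to-noise ratio.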 To be noted: small-molecule microarray, higher = more signal.
Test [18] deals with Noggin (protein binding on small-molecule microarray). The test is described as follows: small molecules binding Noggin protein – biochemical, 635/667 nm fluorescence, primary screen (AID 1095).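 Also: score merges 667 nm feature fluorescence with signal to noise over triplicate slides.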 To be noted: 635 nm fluorescence, higher = more signal.
In test [19] the target is Neurogenic locus notch homolog protein 3 (Homo sapiens) (UniProt Q9UM47). The test is described as follows: small molecules binding NOTCH3 protein – biochemical, 635/667 nm fluorescence, primary screen (AID 1096). To be noted: small-molecule microarray, 635 nm fluorescence, higher = more signal.
The nature of test [20]: probe aEGFR binding to arrayed compounds – biochemical, biotinylated probe, 635/667 nm fluorescence, primary screen (AID 1097).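 Also: probe is a biotinylated anti-EGFR antibody binding compounds printed on slides; score combines fluorescence near 667 nm and signal to noise of each spot.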 The settings on record: small-molecule microarray, higher = more signal.

Several values for one entry are separate records, joined by “and”; a condition that tells them apart may be missing. Equal values may be shown once. Where a structure was tested more than once in an assay, its records may differ in their call. Activity calls are given as the source filed them.

Sequence of Torsin-1A-interacting protein 2 (Homo sapiens) (Q8NFQ8 whole entry, looked up): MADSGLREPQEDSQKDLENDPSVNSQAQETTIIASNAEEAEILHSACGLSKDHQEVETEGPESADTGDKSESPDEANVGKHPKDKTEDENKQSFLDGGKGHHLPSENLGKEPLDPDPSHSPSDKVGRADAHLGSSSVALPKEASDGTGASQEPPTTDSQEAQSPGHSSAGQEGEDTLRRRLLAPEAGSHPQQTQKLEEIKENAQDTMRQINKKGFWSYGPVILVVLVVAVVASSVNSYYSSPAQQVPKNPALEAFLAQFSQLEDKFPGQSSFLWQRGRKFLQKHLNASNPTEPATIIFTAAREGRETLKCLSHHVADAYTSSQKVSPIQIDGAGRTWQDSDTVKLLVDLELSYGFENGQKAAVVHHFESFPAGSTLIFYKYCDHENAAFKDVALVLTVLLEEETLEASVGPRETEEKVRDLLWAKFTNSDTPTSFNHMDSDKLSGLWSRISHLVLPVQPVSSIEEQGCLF
Sequence of Neurogenic locus notch homolog protein 3 (Homo sapiens) (Q9UM47 whole entry, looked up): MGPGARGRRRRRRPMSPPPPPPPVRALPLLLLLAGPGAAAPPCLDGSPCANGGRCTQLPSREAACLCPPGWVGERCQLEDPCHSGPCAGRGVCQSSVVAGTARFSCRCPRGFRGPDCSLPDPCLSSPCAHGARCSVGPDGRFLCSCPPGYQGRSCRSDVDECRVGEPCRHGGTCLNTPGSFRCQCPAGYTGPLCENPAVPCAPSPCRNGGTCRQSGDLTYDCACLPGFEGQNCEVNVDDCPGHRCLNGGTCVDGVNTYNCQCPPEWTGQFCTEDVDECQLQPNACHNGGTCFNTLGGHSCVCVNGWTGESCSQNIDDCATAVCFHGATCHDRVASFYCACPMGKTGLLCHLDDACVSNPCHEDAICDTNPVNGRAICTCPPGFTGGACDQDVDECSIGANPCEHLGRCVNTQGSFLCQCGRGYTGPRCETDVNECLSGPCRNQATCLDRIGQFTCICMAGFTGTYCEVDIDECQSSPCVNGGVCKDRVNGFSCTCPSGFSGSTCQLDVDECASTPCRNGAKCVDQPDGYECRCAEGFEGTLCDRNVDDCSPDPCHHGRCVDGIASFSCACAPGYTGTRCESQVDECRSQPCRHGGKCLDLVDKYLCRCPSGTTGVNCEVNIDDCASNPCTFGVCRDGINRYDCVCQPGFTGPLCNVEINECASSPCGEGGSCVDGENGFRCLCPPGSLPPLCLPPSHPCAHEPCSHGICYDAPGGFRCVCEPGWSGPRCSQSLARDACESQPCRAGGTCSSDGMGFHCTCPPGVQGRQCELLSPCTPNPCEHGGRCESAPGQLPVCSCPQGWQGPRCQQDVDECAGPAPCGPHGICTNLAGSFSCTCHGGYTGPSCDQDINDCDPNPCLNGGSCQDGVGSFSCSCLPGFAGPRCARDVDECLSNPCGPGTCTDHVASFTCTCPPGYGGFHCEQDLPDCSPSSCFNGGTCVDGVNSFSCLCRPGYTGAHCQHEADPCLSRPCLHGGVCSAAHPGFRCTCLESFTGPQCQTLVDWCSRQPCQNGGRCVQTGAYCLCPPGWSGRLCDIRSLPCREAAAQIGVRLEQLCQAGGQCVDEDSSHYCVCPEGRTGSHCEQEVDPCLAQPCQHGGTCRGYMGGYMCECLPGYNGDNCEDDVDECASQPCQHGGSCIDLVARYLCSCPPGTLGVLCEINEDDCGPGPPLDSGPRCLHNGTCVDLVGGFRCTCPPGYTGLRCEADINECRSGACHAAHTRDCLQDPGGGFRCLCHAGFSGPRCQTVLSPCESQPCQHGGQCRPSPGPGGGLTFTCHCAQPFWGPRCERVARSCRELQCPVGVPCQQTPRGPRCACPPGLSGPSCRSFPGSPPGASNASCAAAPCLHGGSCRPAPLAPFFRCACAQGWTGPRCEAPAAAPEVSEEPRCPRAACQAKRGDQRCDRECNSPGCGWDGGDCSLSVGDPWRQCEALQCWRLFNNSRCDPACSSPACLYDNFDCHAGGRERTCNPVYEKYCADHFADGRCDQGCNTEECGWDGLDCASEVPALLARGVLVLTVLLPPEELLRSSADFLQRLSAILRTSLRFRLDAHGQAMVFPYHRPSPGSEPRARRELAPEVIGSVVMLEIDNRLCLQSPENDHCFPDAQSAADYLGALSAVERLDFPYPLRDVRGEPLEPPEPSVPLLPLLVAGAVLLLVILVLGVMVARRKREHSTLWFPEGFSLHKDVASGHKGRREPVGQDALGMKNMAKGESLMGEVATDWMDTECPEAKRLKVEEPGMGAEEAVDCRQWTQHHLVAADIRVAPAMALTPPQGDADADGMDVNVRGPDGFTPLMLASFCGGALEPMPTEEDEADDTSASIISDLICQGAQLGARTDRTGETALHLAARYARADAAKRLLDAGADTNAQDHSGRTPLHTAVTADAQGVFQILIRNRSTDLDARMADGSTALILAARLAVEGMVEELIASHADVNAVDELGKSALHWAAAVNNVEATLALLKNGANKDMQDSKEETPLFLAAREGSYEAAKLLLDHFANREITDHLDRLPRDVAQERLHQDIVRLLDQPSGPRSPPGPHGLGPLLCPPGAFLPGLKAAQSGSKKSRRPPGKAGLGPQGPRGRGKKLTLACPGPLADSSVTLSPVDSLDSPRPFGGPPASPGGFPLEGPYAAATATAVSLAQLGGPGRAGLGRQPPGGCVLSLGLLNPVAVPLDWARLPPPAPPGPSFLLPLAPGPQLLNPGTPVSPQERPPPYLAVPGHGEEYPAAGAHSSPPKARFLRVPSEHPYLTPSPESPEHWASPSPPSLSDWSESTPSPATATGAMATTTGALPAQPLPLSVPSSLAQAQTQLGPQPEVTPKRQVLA
Sequence of Pro-neuregulin-1, membrane-bound isoform (Homo sapiens) (Q02297 whole entry, looked up, the tested form may be a part, canonical isoform): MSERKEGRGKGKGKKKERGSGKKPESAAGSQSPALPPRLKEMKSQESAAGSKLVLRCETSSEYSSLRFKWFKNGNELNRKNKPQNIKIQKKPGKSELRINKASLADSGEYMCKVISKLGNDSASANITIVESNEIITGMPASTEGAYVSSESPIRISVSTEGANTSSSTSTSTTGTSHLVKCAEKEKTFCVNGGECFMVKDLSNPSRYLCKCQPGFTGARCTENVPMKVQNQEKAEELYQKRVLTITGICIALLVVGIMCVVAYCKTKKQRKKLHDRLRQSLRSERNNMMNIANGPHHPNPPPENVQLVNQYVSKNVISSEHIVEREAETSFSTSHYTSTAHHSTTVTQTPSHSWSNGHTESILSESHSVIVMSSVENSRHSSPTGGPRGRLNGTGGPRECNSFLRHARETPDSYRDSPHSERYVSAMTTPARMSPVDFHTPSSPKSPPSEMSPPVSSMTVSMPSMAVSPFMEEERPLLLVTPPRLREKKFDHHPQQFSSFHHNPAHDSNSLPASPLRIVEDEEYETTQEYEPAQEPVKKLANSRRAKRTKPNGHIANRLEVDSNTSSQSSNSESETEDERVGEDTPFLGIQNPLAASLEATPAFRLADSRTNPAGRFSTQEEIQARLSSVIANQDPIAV

Regarding `C=CC[C@@H](O)c1ccc(O)c(F)c1`, the composite z-score in test [1] was 1.77 and 0.459; in test [2] it was 0.897 and -0.727; in [3], -0.0695 and -0.194; in [4], -0.03 and -1.69; in [5] it was -1.42 and -2.14; in test [6], -0.627 and -0.0657. For the same molecule, the composite z-score is 0.684 and 0.704 in [7]; -0.922 and -0.799 in test [9]; -0.132 and 0.0392 in test [10]; -0.508 and -0.514 in test [11]; -0.471 and -1.19 in test [15]; -0.0329 and -0.0221 in [17]. Further, the composite z-score in test [18] is -2.36 and -0.702; in [19], -1.4 and -0.883; in test [20], -0.384 and -0.381. Moreover, the z-score is 0.572 (inactive) and -1.4 (inactive) in test [8]; 0.442 (inactive) and -0.907 (inactive) in [12]; -0.6 (inactive) and -1.52 (inactive) in test [13]; -0.389 (inactive) and -1.67 (inactive) in test [14]; 0.336 (inactive) and 1.94 (inactive) in test [16].
On to `O=C(NN=C1C[C@@H](O)[C@@H](O)[C@@H]2[C@@H]3C(=O)N(Cc4ccc5c(c4)OCO5)C(=O)[C@@H]3CC[C@H]12)OCc1ccccc1`, for which the composite z-score in [1] is -0.196; in test [2] it was 1.64; in [3] it was -0.025; in test [4], -0.348; in test [5], 0.64; in test [6], -1.21. For the same molecule, the composite z-score in [7] was -1.43; in test [9], 0.965; in test [10] it was -0.387; in test [11], 1.15; in [15], -0.815; in test [17] it was -0.0047. Moreover, the results for the composite z-score in [18], in [19] and in test [20] were 0.707, -0.0259 and -0.0828, respectively. The z-score was -0.0282 (inactive) in test [8]; 0.48 (inactive) in [12]; -0.157 (inactive) in test [13]; 0.191 (inactive) in [14]; 1.01 (inactive) in test [16].
As for `C=CC[C@@H](O)c1ccc(OCCO)cc1`, the composite z-score is 0.137 and 0.75 in [1]; -0.827 and -0.804 in [2]; -0.0908 and -0.279 in test [3]; -0.0284 and -0.887 in test [4]; -1.41 and -2.02 in [5]; -0.773 and -0.567 in test [6]. For the same molecule, the composite z-score was -0.0171 and 0.209 in test [7]; -0.871 and -1.16 in [9]; -0.184 and -0.134 in [10]; 0.347 and -0.516 in test [11]; -0.821 and -0.479 in test [15]; 0.0698 and 0.066 in test [17]. Besides, the composite z-score was 0.29 and -0.934 in test [18]; -1.03 and -0.668 in test [19]; -0.272 and -0.305 in test [20]. Further, the z-score is 0.373 (inactive) and 1.07 (inactive) in test [8]; -2.53 (inactive) and -2.22 (inactive) in [12]; -10.4 (active) and -1.63 (inactive) in test [13]; -0.121 (inactive) and -0.238 (inactive) in [14]; 0.638 (inactive) and 0.664 (inactive) in [16].
Take `C=CCN(C(=O)C(c1cccs1)N(CCOCCO)C(=O)/C=C\C(=O)O)c1ccc(OC)cc1` (stereo not given): the composite z-score in test [1] is -0.454 and 0.71; in [2], -0.415 and -1.59; in test [3] it was -0.103 and -0.186; in test [4], -0.729 and -1.06; in test [5], -1.03 and -1.83; in test [6], -0.933 and -1.12. Besides, the composite z-score is -0.247 and -0.936 in [7]; -0.348 and -0.687 in test [9]; -0.301 and -0.226 in test [10]; -1.56 and -0.685 in test [11]; -1.45 and -0.709 in [15]; -0.25 and -0.299 in test [17]. For the same molecule, the composite z-score in test [18] was -0.482 and -1.39; in test [19] it was -1.2 and -0.655; in test [20], -0.172 and -0.316. Besides, the z-score in test [8] is -0.993 (inactive) and -0.205 (inactive); in test [12] it was -2.54 (inactive) and -0.463 (inactive); in test [13], -0.314 (inactive) and -2.05 (inactive); in test [14] it was -1.51 (inactive) and -0.835 (inactive); in [16] it was 2.74 (inactive) and 2.71 (inactive).

(Values after PubChem BioAssay.)
